For part of these data: Measured potencies and affinities stand elsewhere.
Key:
Staphylococcus aureus = test: Antibacterial activity against Staphylococcus aureus MRSA ATCC 43300 (CO-ADD:GP_020); MIC in CAMBH media using NBS plates, by Resazurin F(560/590); format: functional; conditions: Concentration 20 uM, ASSAY_TEST Inhibition of Bacterial Growth, detection method Resazurin, Fluorescence (ex560/em590), MEDIA CAMHB, plate type 384well, CORNING #3640, time 18 hr
Acinetobacter baumannii = test: Antibacterial activity against Acinetobacter baumannii ATCC 19606 (CO-ADD:GN_034); MIC in CAMBH media using NBS plates, by Resazurin F(560/590); format: functional; conditions: Concentration 20 uM, ASSAY_TEST Inhibition of Bacterial Growth, detection method Resazurin, Fluorescence (ex560/em590), MEDIA CAMHB, plate type 384well, CORNING #3640, time 18 hr
Escherichia coli = test: Antibacterial activity against Escherichia coli ATCC 25922 (CO-ADD:GN_001); MIC in CAMBH media using NBS plates, by Resazurin F(560/590); format: functional; conditions: Concentration 20 uM, ASSAY_TEST Inhibition of Bacterial Growth, detection method Resazurin, Fluorescence (ex560/em590), MEDIA CAMHB, plate type 384well, CORNING #3640, time 18 hr
Klebsiella pneumoniae = conditions: Concentration 20 uM; ASSAY_TEST Inhibition of Bacterial Growth; detection method Absorption (OD600); MEDIA CAMHB; plate type 384well; NBS; CORNING #3640; time 18 hr
Candida albicans = conditions: 20 µM
Cryptococcus neoformans = conditions: Concentration 20 uM; ASSAY_TEST Inhibition of Fungal Growth; detection method Resazurin; Absorption (OD600-OD570); plate type 384well; NBS; CORNING #3640

Structure (SMILES)	Inhibition (Staphylococcus aureus)	Inhibition (Acinetobacter baumannii)	Inhibition (Escherichia coli)	Inhibition (Klebsiella pneumoniae)	Inhibition (Candida albicans)	Inhibition (Cryptococcus neoformans)
O=C(Nc1cccc(Cl)c1)Nn1cnnc1	17.05%	8.62%	2.61%	6%	3.98%	-3.41%
Cc1nc(N)nc(Nc2ccc(C#N)cc2)c1Br	13.25%	-2.28%	22.67%	5.37%	0.12%	-9.52%
O=C(O)Cc1ccc(/N=N/c2c(O)c(C(=O)O)cc3ccccc23)cc1	6.99%	6.89%	1.22%	11.34%	-4.81%	-5.37%
CN1CN(C)C(c2ccncc2)=C1c1ccncc1	5.44%	14.08%	-2.65%	0.75%	-0.59%	-1.9%
O=c1oc(-c2ccccc2)c(-c2ccccc2)c2ccccc12	13.22%	4.08%	7.81%	4.41%	1.88%	-4.28%
O=c1cc(-c2ccccc2)oc2ccc(O)cc12 [6-HYDROXYFLAVONE]	-4.33%	-2.45%	-5.6%	8.45%	7.78%	-10.88%
Cc1cc(O)c2c(C)ccc(C)c2n1	0.21%	1.08%	3.82%	5.25%	0.13%	-9.44%
O=C(Nc1ccccc1)Oc1cccnc1O	7.3%	9.45%	-1.58%	18.58%	5.22%	-7.26%
CSc1nc2cc(S(=O)(=O)N3CCCCC3)ccc2s1	2.12%	9.92%	-7.83%	10.24%	7.84%	2.72%
CC(=O)Oc1c(C)c(OC(C)=O)c2c(c1C(C)=O)OC1CC(=O)C(C(C)=O)=C(O)C21C (centres undefined)	13.8%	-11.04%	18.15%	8.45%	3.77%	-8.61%
Cc1ccccc1NC(=O)C(=O)Nc1ccccc1C	22.64%	-12.42%	18.63%	-3.39%	6.51%	7.92%
O=C(Oc1cccnc1O)c1cccc(Cl)c1	-7.64%	10.47%	6.47%	11.85%	13.4%	-17.52%
CC1(C)N=C(N)N=C(NCCCOc2ccc([N+](=O)[O-])cc2)N1.CCS(=O)(=O)O	25.11%	-9.38%	11.82%	18.17%	-1.81%	-10.08%
NS(=O)(=O)c1cc2c(cc1Cl)NC(Cc1ccccc1)NS2(=O)=O (centres undefined) [BENZYLHYDROCHLOROTHIAZIDE]	8.57%	4.78%	13.54%	17.47%	3.24%	-10.94%
N#CC1C(=O)NC(=O)C(C#N)C12CCCC(C(F)(F)F)C2 (centres undefined)	7.59%	8.61%	-6.62%	4.19%	1.89%	-0.69%
Cc1ccc(C(C)C)cc1NC(=O)Nc1ccc([N+](=O)[O-])cc1	19.7%	7.88%	-5.77%	22.27%	8.72%	-7.56%
O=S(=O)(Oc1ccc(Cl)cc1)c1cccc2cccnc12	11.37%	-12.19%	8.94%	7.96%	-1.21%	-3.12%
CCSc1nc(C)cc(S)n1	8.56%	-11.79%	13.36%	13.31%	25.2%	-6%
COCC(=O)OC1CCn2c1nc1c2C(=O)C(C)=C(NC(C)=O)C1=O (centres undefined)	9.15%	12.44%	-2.53%	8.02%	-3.01%	-13.92%
CCOC(=O)C(C#N)C(=N)C1C(=O)OC2CCCCC21 (centres undefined)	5.44%	-19.8%	15.65%	4.77%	-2.13%	-12.86%
Clc1cc2c(nn1)Nc1ccccc1S2	-2.08%	9.37%	10.31%	10.14%	0.32%	-16.64%
Oc1ccc(Cc2ccc(Cl)cc2)c(O)c1	10.37%	-6.86%	10.87%	7.26%	-0.85%	-7.42%

Structure (SMILES)	Inhibition (Staphylococcus aureus)	Inhibition (Acinetobacter baumannii)	Inhibition (Escherichia coli)	Inhibition (Klebsiella pneumoniae)	Inhibition (Candida albicans)	Inhibition (Cryptococcus neoformans)
O=C(c1ccccc1)C1N=NCC1c1ccc(Cl)cc1 (centres undefined)	21.05%	1.64%	18.84%	8.27%	8.01%	-11.46%
COc1ccc(C2C3=C(COC3=O)Oc3cc4c(cc32)OCO4)cc1OC (centres undefined)	25.54%	-8.11%	12.52%	17.02%	0.53%	-1.21%
O=C(O)c1ccc(O)c(O)c1 [PROTOCATECHUIC ACID]	11.87%	-8.73%	11.18%	17.43%	-0.18%	-4.26%
Cc1ccc(NC(=O)Nc2cccnc2)cc1NC(=O)Nc1cccnc1	4.86%	3.3%	5.1%	8.48%	-3.78%	-10.14%
CSc1nc2nc(C(O)c3ccccc3)nc-2c[nH]1 (centres undefined)	9.64%	6.4%	-14.24%	16.25%	8.94%	28.87%
O=C(c1cccnc1)c1cc(-c2ccccn2)c(=O)n2ccccc12	15.83%	5.57%	12.26%	7.21%	0.65%	-7.13%
Nc1nc(O)c2nn(-c3ccccc3)nc2n1	7.59%	-13.43%	5.48%	0.39%	-3.03%	29.86%
CC1=CC(C)(C)N=C(S)N1c1cccc2cc(S(=O)(=O)O)ccc12	-5.5%	9.59%	-20.55%	7.04%	8.59%	39.69%
CCOC(=O)N1CCN(Cc2c(O)ccc3ccccc23)CC1	1.46%	-8.59%	8.73%	12.37%	3.24%	-5.96%
CC(=O)[C@@]1(O)[C@H](C)C[C@H]2[C@@H]3C=C(C)C4=Cc5c(cnn5-c5ccccc5)C[C@]4(C)[C@H]3[C@@H](O)C[C@@]21C	3.25%	-8.97%	7.95%	0.96%	4.25%	-3.62%
O=[N+]([O-])c1ccc2[nH]c3nc4ccccc4nc3c2c1	17.59%	16.49%	-1.33%	-1.62%	5.48%	44.37%
O=C1NC(=O)N2CCSC2(Cc2ccccc2)N1 (centres undefined)	11.67%	11.67%	-4.61%	17.33%	4.4%	-2.7%
CC(=O)N1C(=O)C2(NCC(C)N2)c2ccccc21 (centres undefined)	7.15%	-16.52%	6.45%	10.18%	2.13%	-1.95%
CC(C)(C)N=C(S)NC(C)(C)C	10.55%	-9.16%	4.33%	8.8%	1%	-0.12%
CN(C)S(=O)(=O)c1ccc(N)c([N+](=O)[O-])c1	-6.85%	12.87%	8.14%	9.42%	1.38%	-8.3%
O=c1c(O)cccc2cc(O)c(O)c(O)c12 [PURPUROGALLIN]	-28.9%	1.69%	13.14%	21.3%	53.6%	-25.98%
CN(C)/C=N/c1ccc(Cl)c(Cl)c1	2.81%	14.75%	-10.37%	19.84%	8.37%	-5.94%
CCN(CC)C(=O)Cn1ccc(NC(C)=O)nc1=O	-5.08%	-19.36%	5.52%	3.42%	0.38%	-8.8%
COC(=O)Nc1csc2c1NC(=O)CCCC2	9.05%	-9.14%	10.25%	10.74%	1.85%	-7.13%
c1ccc(-c2nnc(-c3ccccn3)s2)nc1	3.28%	-18.69%	9.86%	4.63%	4.16%	-18.42%
COc1cc2c(c3c1c(=O)c1cccc(F)c1n3C)C=CC(C)(C)O2	18.94%	5.21%	5.53%	10.26%	1.02%	-11.93%
OCc1ncc(-c2ccccc2)s1	-7.34%	-9.91%	3.7%	5.05%	2.13%	-4.82%
